{"source": "PubChem BioAssay (NCI)", "note": "Compounds without any hit were thinned out: in the full panel of roughly 79,000, 15% have a hit. Unmarked numbers belong to inactive results. Active and inactive are the calls of the source. Cut-off read from the data, not from the text of the source: active = growth inhibition above about 70%; inactive = the rest."}
{"test": "NCI Yeast Anticancer Drug Screen. Data for the mlh1 rad18 strain (AID 175)", "details": "S. cerevisiae mlh1 rad18 strain growth inhibition; at 50.0 µM (retest, dose inferred, filed as 5.0); stronger effect = higher value", "method_in_brief": "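Test agents were incubated with a yeast strain of defined genotype (DNA damage repair defect). Inhibition of growth was derived by comparison with vehicle-exposed cultures.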"}
{"smiles": "Clc1ccc(OCC(Cn2ccnc2)c2ccc(Cl)cc2)cc1", "note": "(stereo unspecified)", "growth inhibition": "97% (active)"}
{"smiles": "CC(C)C(CC(C)(C)C)OC(=O)Nc1cccc2ccccc12", "note": "(stereo unspecified)", "growth inhibition": "97% (active)"}
{"smiles": "CC(=O)OC[C@@]1(C)[C@@H]2CC[C@]3(C)[C@H](C(=O)C=C4[C@@H]5CC(C)(C)CC[C@]5(C(=O)O)CC[C@]43C)[C@@]2(C)CC[C@@H]1OC(C)=O", "growth inhibition": "88% (active)"}
{"smiles": "CCOC(=O)C[n+]1c(C)sc2ccccc21", "growth inhibition": "43%"}
{"smiles": "O=[N+]([O-])c1ccc(/C=N/O)s1", "growth inhibition": "99% (active)"}
{"smiles": "C=C(C)COc1ccccc1C(OCC)OCC", "growth inhibition": "39%"}
{"smiles": "CCCCCCCCCCCCCC1OC(=O)C(C)=C1C(=O)O", "note": "(stereo unspecified)", "growth inhibition": "74% (active)"}
{"smiles": "CC(C)C(Sc1nc(-c2ccccc2)c(-c2ccccc2)[nH]1)c1n[nH]c(=S)n1-c1ccccc1", "note": "(stereo unspecified)", "growth inhibition": "97% (active)"}
{"smiles": "Cc1ccc(-c2c(C#N)c(S)n(NS(=O)(=O)c3ccccc3)c(=O)c2C#N)cc1", "growth inhibition": "66%"}
{"smiles": "O=C(c1ccccc1)c1ccc2c(c1Cl)C(=O)c1ccccc1C2=O", "growth inhibition": "0%"}
{"smiles": "COc1cccc(C2c3cc4c(cc3OC(O)C2C)OCO4)c1O", "note": "(stereo unspecified)", "growth inhibition": "30%"}
{"smiles": "CCC[N+]1=C(/C=C/c2ccc3cccnc3c2O)C(C)(C)c2ccccc21", "growth inhibition": "98% (active)"}
{"smiles": "O=C(/C=C/c1ccccc1Cl)c1ccc(F)cc1", "growth inhibition": "47%"}
{"smiles": "CCN(CC)C(=S)N=Nc1c(O)[nH]c2ccccc12", "growth inhibition": "99% (active)"}
{"smiles": "C[CH2][Sn]([CH2]C)([O]C(=O)c1ccccc1OC)[O][Sn]([CH2]C)([CH2]C)[O]C(=O)c1ccccc1OC", "growth inhibition": "84% (active)"}
{"smiles": "CCCCCCCCCCCCCCCC[N+](C)(C)C(C)c1ccc(OC)cc1", "note": "(stereo unspecified)", "growth inhibition": "97% (active)"}
